This note sets out measurements from the supplement of paper PMC8540655.

Values without a mark were called inactive.

One assay relates to Aedes aegypti larvae. Briefly: larval motility relative to same well at 0 h (fraction); higher = more motile (less active compound), active = 0.4 or less. The note with it: 10 µM; 2 h. The procedure:
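MMV Pandemic Response Box compounds were tested at 10 µM (1% v/v DMSO) on Aedes aegypti larvae (18-24 h after hatching, about 10 per well, 96-well plates). Motility was quantified with INVAPP (200-frame movies) at 0, 2 and 24 h. Each well's motility was divided by its own 0 h score, and the median of 3 independent screens is reported.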
Regarding `NC(=O)c1cnc2ccc(S(=O)(=O)c3ccccc3)cc2c1Nc1ccc(O)cc1`, the larval motility is 1.25.

As to `CCN(CC)S(=O)(=O)c1ccc(Cl)c(C(=O)Nc2sc3c(c2C#N)CCCC3)c1`, the larval motility was 1.52.

As for `Cc1cccc(C)c1C(=O)Nc1nc(-c2ccccn2)cc2ccccc12`, the larval motility was 0.564.

As to `O=c1ccc2ncc(=O)n3c2n1CC3CN1CCC(NCc2cc3c(cn2)OCCC3)CC1` (stereo not given), the larval motility was 0.641.

In the case of `Cc1nc(N(C)C(=O)Cc2ccc(-c3ccccn3)cc2)sc1S(N)(=O)=O`, the larval motility is 1.62.

For the compound `NC(=O)[C@@H]1CC[C@@H]2CN1C(=O)N2OS(=O)(=O)O`, the larval motility was 1.06.

Regarding `C[C@@H](c1nc(-c2ccc(C#N)cc2)cs1)[C@](O)(Cn1cncn1)c1ccc(F)cc1F`, the larval motility was 0.723.

With `Cc1ccn2c(C(=O)NCc3ccccc3)c(C)nc2c1`, the larval motility is 1.47.

Turning to `Fc1ccc(-n2cc(Cn3c(-c4cccc(F)c4)nc4ccccc43)nn2)cc1`, the larval motility was 0.761.

As to `NCC(=O)Nc1ccc(-n2nc(C(F)(F)F)cc2-c2ccc3c(ccc4ccccc43)c2)cc1`, the larval motility was 0.799.

Turning to `CC(C)(C)c1ccc(C(Cn2cccc(C(F)(F)F)c2=O)NC2Cc3ccccc3C2)cc1` (stereo not given), the larval motility was 0.686.

With `CN1c2ccc(Cl)cc2N(c2ccccc2)C(=O)c2cn(Cc3ccc(CN4CCOCC4)cc3)nc21`, the larval motility is 0.674.

For the compound `CCc1nc(N)nc(N)c1C#CCc1ccccc1`, the larval motility was 0.589.

For `O=C(NCCN1CCCCC1)c1cccc(C(F)(F)F)c1`, the larval motility was 0.912.

For the compound `CCO/N=C/c1ccc(OCCCCN2CCN(c3ccncc3)C2=O)cc1`, the larval motility is 1.36.

For the compound `O=C(c1nc2c(C(F)(F)F)cc(C3CC3)cn2c1Cl)N1CCN([C@H]2CC[C@H](O)CC2)C(=O)C1`, the larval motility is 0.697.

Regarding `O=[N+]([O-])c1cn(Cc2nc(O)nc(O)c2Br)cn1`, the larval motility was 0.834.

Take `CCC(C)NCC(O)Cn1c2ccc(Cl)cc2c2cc(Cl)ccc21` (stereo not given): the larval motility was 0.799.

As for `C[C@H](NC(CC(=O)c1ccccc1C(F)(F)F)C(=O)O)c1ccccc1` (stereo not given in full), the larval motility was 0.873.

Regarding `CCOc1noc2cc(OCCC3CCN(c4ccc(C)nn4)CC3)ccc12`, the larval motility was 0.793.

The same assay, now with this note: 10 µM; 24 h.
Turning to `NC(=O)c1cnc2ccc(S(=O)(=O)c3ccccc3)cc2c1Nc1ccc(O)cc1`, the larval motility was 1.01.

For `CCN(CC)S(=O)(=O)c1ccc(Cl)c(C(=O)Nc2sc3c(c2C#N)CCCC3)c1`, the larval motility was 2.15.

Turning to `Cc1cccc(C)c1C(=O)Nc1nc(-c2ccccn2)cc2ccccc12`, the larval motility is 1.01.

Regarding `O=c1ccc2ncc(=O)n3c2n1CC3CN1CCC(NCc2cc3c(cn2)OCCC3)CC1` (stereo not given), the larval motility was 0.964.

`Cc1nc(N(C)C(=O)Cc2ccc(-c3ccccn3)cc2)sc1S(N)(=O)=O`: the larval motility was 1.81.

Take `NC(=O)[C@@H]1CC[C@@H]2CN1C(=O)N2OS(=O)(=O)O`: the larval motility was 1.3.

In the case of `C[C@@H](c1nc(-c2ccc(C#N)cc2)cs1)[C@](O)(Cn1cncn1)c1ccc(F)cc1F`, the larval motility is 0.498.

As for `Cc1ccn2c(C(=O)NCc3ccccc3)c(C)nc2c1`, the larval motility was 2.35.

For `Fc1ccc(-n2cc(Cn3c(-c4cccc(F)c4)nc4ccccc43)nn2)cc1`, the larval motility was 0.415.

`NCC(=O)Nc1ccc(-n2nc(C(F)(F)F)cc2-c2ccc3c(ccc4ccccc43)c2)cc1`: the larval motility is 1.81.

As to `CC(C)(C)c1ccc(C(Cn2cccc(C(F)(F)F)c2=O)NC2Cc3ccccc3C2)cc1` (stereo not given), the larval motility was 0.846.

For the compound `CN1c2ccc(Cl)cc2N(c2ccccc2)C(=O)c2cn(Cc3ccc(CN4CCOCC4)cc3)nc21`, the larval motility is 0.985.

Turning to `CCc1nc(N)nc(N)c1C#CCc1ccccc1`, the larval motility was 0.658.

`O=C(NCCN1CCCCC1)c1cccc(C(F)(F)F)c1`: the larval motility is 1.4.

For `CCO/N=C/c1ccc(OCCCCN2CCN(c3ccncc3)C2=O)cc1`, the larval motility is 1.3.

For `O=C(c1nc2c(C(F)(F)F)cc(C3CC3)cn2c1Cl)N1CCN([C@H]2CC[C@H](O)CC2)C(=O)C1`, the larval motility was 0.894.

Turning to `O=[N+]([O-])c1cn(Cc2nc(O)nc(O)c2Br)cn1`, the larval motility was 0.417.

Regarding `CCC(C)NCC(O)Cn1c2ccc(Cl)cc2c2cc(Cl)ccc21` (stereo not given), the larval motility was 1.

For `C[C@H](NC(CC(=O)c1ccccc1C(F)(F)F)C(=O)O)c1ccccc1` (stereo not given in full), the larval motility was 0.674.

On to `CCOc1noc2cc(OCCC3CCN(c4ccc(C)nn4)CC3)ccc12`, for which the larval motility was 1.06.
